# Screening data from PubChem.
# Hits are enriched below; roughly 19% of the tested compounds scored in any of these assays.
# TDP1 cell noCPT – qHTS for Inhibitors of human tyrosyl-DNA phosphodiesterase 1 (TDP1): qHTS in cells in absence of CPT; DT40 Tdp1-/- hTDP1 cells, no CPT, ATP luminescence, 48 h; Potency, µM (top dose mostly 46.2 µM), without a hit: at the top dose activity change, negative = growth inhibition, actives largely listed as inhibitors; 15% of 420,000 active; note: potency is the fitted concentration of half-maximal effect; nearly all actives have a fitted effect of over 55% in size
#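 Chicken DT40 Tdp1-/- cells complemented with human TDP1, screened without camptothecin (DMSO vehicle only), 400 cells/well. Compounds pin-transferred, cells incubated at 37 °C for at least 48 hr. Growth read as ATP-dependent luminescence (CellTiter-Glo, 30 min at RT).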
# HT1080NT lethal – kills 2HG-producing HT-1080-NT fibrosarcoma cells; HT-1080-NT fibrosarcoma viability, CellTiter-Glo ATP luminescence, 48 h; Potency, µM (series often up to 46.1 µM), for inactives: at the highest dose activity, negative = less viability, most hits filed as cytotoxic; 1.6% of 360,000 active;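 note: NT is the 2HG producing partner of a matched IDH1 knockdown line; potency is the fitted concentration of half-maximal effect; 0% = DMSO-treated cells and -100% = media-only wells without cells; nearly all actives have a fitted effect of over 55% in size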
#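 Luminescent CellTiter-Glo readout after 48 hours of compound exposure at 37 degrees C defined viability of HT-1080-NT cells. Activity was normalized to DMSO wells and cell-free media wells; concentration-response curves were fitted and assigned curve classes.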
# DT40 TDP1 CPT – growth inhibition of DT40 Tdp1-/-;hTDP1 cells with camptothecin (screen for TDP1 inhibitors); chicken DT40 Tdp1-/-;hTDP1 cells + 20 nM CPT, ATP luminescence, 48 h; Potency, µM (doses to about 46.2 µM), without a hit: at the highest dose activity change, negative = growth inhibition, actives largely listed as inhibitors; 12% of 420,000 active; note: potency is the fitted concentration of half-maximal effect; nearly all actives have a fitted effect of over 55% in size
#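 Chicken DT40 Tdp1-/- cells stably complemented with human TDP1 were seeded at 400 cells/well in medium containing 20 nM camptothecin, exposed to pin-transferred compounds, and grown at 37 °C for at least 48 hr. Viability was read as ATP luminescence.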
# ELG1 DNA repair – blocks ELG1-dependent DNA repair in HEK293T cells; HEK293T ELG1-luciferase reporter, luminescence, 16 h; DNA damage induced by 5-fluorouridine; Potency, µM (series often up to 46.1 µM), for inactives: top-dose activity change, negative = inhibition, usual class: inhibitors; 2.3% of 330,000 active; AID 504467; note: potency is the fitted concentration of half-maximal effect; nearly all actives have a fitted effect of over 55% in size
#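 Quantitative HTS, concentration-response format. 2,000 cells/well co-treated with 5-fluorouridine and compound, 16 hr in 5% CO2 at 37 °C; ONE-Glo luminescence read after 30 min.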
# IL1B secr inh – blocks inflammasome-driven IL-1 beta release. THP-1 LPS/ATP IL-1B secretion, AlphaLISA, 16 h; active compounds read low. activity change, % at 57.5 µM. 4.7% of 360,000 active. AID 743279; in the data active = activity change below about -50%; inconclusive = mostly about -30% to -49%
#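 THP-1 cells pretreated 1 hr with compounds (up to 57.5 uM final), then stimulated with LPS (250 ng/mL final) plus ATP (1.25 mM final); secreted IL-1B measured by AlphaLISA after 16 hr, decreased signal indicating inhibition.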
# HT1080 IDH1KD tx – toxicity to HT-1080 IDH1 knockdown cells (counter line); Potency, µM (titrated, usually from 46.1 µM), for the others: at the top dose activity, negative = toxicity, actives largely listed as cytotoxic; 2% of 360,000 active; HT-1080 IDH1 knockdown viability, ATP luminescence, 48 h;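 note: potency is the fitted concentration of half-maximal effect; 0% = DMSO wells and -100% = cell-free medium wells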
#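 IDH1KD HT-1080 cells, 750/well, RPMI + 5% FBS; compound pinned after 2 h settling; 48 h, 37 °C; CellTiter-Glo luminescence; % activity normalised to DMSO and no-cell wells; curves fitted, classed by r2 and efficacy.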
# * hit, by the source's call; ? = inconclusive; . = no result given; [ ] = another dose, or the depositor's remark. Unless noted, calls come from the whole dose curve; as a rule, active = well fitted curve in the direction sought with a large enough effect; inconclusive = small, poorly fitted or top-dose-only effect, or another doubt; inactive = no such curve, though single readings can be large; an effect the other way counts as inactive or inconclusive. Unless noted, % is set by controls: 0 for no effect and ±100 for the full control effect.
SMILES,TDP1 cell noCPT,HT1080NT lethal,DT40 TDP1 CPT,ELG1 DNA repair,IL1B secr inh,HT1080 IDH1KD tx
Cc1ccccc1CN1C(=O)c2ccccc2Sc2ccc(C(=O)NC3CCCC3)cc21,?,.,16µM*,.,.,.
Cc1cccc(-c2ocnc2C(=O)Nc2ccccc2NC(=O)c2ccccn2)c1,0.29µM*,18µM*,0.92µM*,-5%,?,?
COc1cccc(CC(=O)OCC(=O)NC(=O)c2ccc(OC(F)F)cc2)c1,-16%,7%,1%,?,2,13%
Cc1cc(C(=O)O)cc(Br)c1N,5%,3%,15%,16%,13,12%
Cc1ccc(CNC(=O)c2ccc(Cl)c(S(=O)(=O)N3CCCCC3)c2)cc1,-1%,-3%[9.24 µM],-27%,?,-2,-6%
CC1CN(C(=O)CCS(=O)(=O)c2ccccc2)CC(C)O1 (stereo not drawn),10%,-8%,2%,?,4,16%
CCOc1ccc(N(CC(=O)NC2CCCC2)C(=O)CCC(=O)Nc2nccs2)cc1,-24%,3%,-11%,2%,-52*,-2%
CCOc1ccc(NS(=O)(=O)c2ccc3[nH]cc(C(=O)NCc4ccccc4)c(=O)c3c2)cc1,?,.,-27%,.,.,.
CC(=O)N1CCN(c2ccc(NC(=O)c3ccc(F)cc3)cc2)CC1,-13%,1%,8%,-5%,-5,2%
CCCCn1cnc2c(Sc3c([N+](=O)[O-])ncn3C)nc(N)nc21,?,-20%,-12%,.,-95*,?
O=C(Nc1cccc(-c2cc3ccccc3oc2=O)c1)c1ccc(Br)o1,?,-3%,?,?,-10,-2%
CCCCCCCNC(=O)C1(CC2CC(c3ccc(Cl)cc3)=NO2)CCN(C(=O)OC(C)(C)C)CC1 (stereo not drawn),21µM*,1%,?,?,-10,12%
CCCc1cc(=O)n2[nH]c(SCc3ccc(Cl)cc3)nc2n1,3%,2%,?,2%,-72*,-22%
CN(c1ccccc1)S(=O)(=O)c1ccc(NC(=O)c2ccccc2C(=O)O)cc1,?,0%,?,.,-4,18%
CCC(C)CCN1C(Nc2ccccc2)=NC[C@@H]1Cc1ccccc1 (stereo partly drawn),16µM*,?,21µM*,7%,?,-17%
O=C(COC(=O)Cc1n[nH]c(=O)c2ccccc12)NNC(=O)c1ccc(Cl)cc1,23µM*,-11%,21µM*,-1%,12,-17%
Cc1ccc2[nH]c(=O)c3cc(C(=O)NCC4CCCO4)sc3c2c1 (stereo not drawn),?,13%,-10%,0%,-81*,8%
N#C/C(=C(/O)CN1CCOCC1)c1nc(-c2ccccc2)cs1,-9%,-9%,?,?,17,0%
CC(=O)N1CCN(c2ccc(NC(=S)NC(=O)c3ccccc3)cc2)CC1,-12%,-4%,-13%,4%,-6,4%
CCOc1ccc(-c2nnc(N3CCCCC3)c3ccccc23)cc1,16µM*,?,23µM*,?,?,?
CSc1ncc(C(=O)Nc2ccc(Br)cn2)c(C)n1,?,-21%,16µM*,-6%,46,-26%
Cc1ccc(NC(=O)Cn2nnc3ccccc32)c(C)c1,-12%,10%,3%,15%,5,0%
Nc1nc(Cl)nc2ccc(Br)cc12,12µM*,-9%,?,?,22,-8%
